BaF3 tox: counter-screen for JAK2V617F inhibitors: parental Ba/F3 viability inhibitors. inhibition, % at 5.6 µM. CellTiter-Glo ATP luminescence. 1.1% of 220,000 active;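 active = inhibition above a per-campaign cutoff, the mean inhibition of all tested compounds plus 3 SD, cut at about 27% in these data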;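 also: 0% = DMSO wells and 100% = JAK Inhibitor I control wells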
aSyn UTR inh: MLPCN primary screen, SNCA 5' untranslated region; alpha-synuclein 5'UTR reporter, inhibitor activity; inhibition, % (tested at 7.5 µM); 0.82% of 300,000 active; AID 1813; in the data active = inhibition above about 60%;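 also: H4 neuroglioblastoma cells stably carrying SNCA 5'UTR luciferase fusion; 0% = DMSO wells and 100% = positive control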
IEC-6 tox-1: IEC-6 cytotoxicity, counter-screen for KLF5 inhibitors | 0.78% of 290,000 active | AID 1825 | luminescence viability | inhibition, % at 5 µM;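 also: 0% = plate median of test compound wells and 100% = cytotoxic reference compound wells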
Ba/F3 V617F tox: reduce viability of Ba/F3 cells dependent on JAK2V617F; Ba/F3 EpoR-JAK2V617F viability, ATP luminescence; inhibition, % at 5.6 µM; 1.1% of 220,000 active;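 active = inhibition above the campaign mean plus 3 SD over all tested compounds, cut at about 24% in these data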;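 also: cytokine-independent growth of Ba/F3 cells driven by EpoR plus mutant JAK2; 0% = DMSO-treated cells and 100% = JAK inhibitor I control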
KLF5 inhibitor: inhibitors of KLF5 expression. AID 1700. inhibition, % at 5 µM. 0.23% of 290,000 active. DLD-1 KLF5 promoter-luciferase reporter, luminescence;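 active = inhibition above a per-plate limit of that plate's mean compound inhibition plus 3 SD, cut at about 60% in these data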;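 also: 0% = DMSO wells and 100% = LY294002 at 200 µM; higher means less KLF5 promoter-driven luciferase light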
APP transl inh: APP translation inhibition. SH-SY5Y APP 5'UTR-luciferase reporter, luminescence. inhibition, % at 2 µM. 0.82% of 190,000 active;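 active = inhibition above a set limit, derived from the sample mean plus 3 SD, cut at about 45% in these data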
KLF5 confirm: KLF5 inhibition, confirmation assay | inhibition, % at 4 µM | shares compounds with KLF5 inhibitor | DLD-1 KLF5 promoter firefly luciferase reporter, luminescence | 79% of 610 active | AID 1834;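 active = inhibition above a set limit taken from the earlier primary screen, cut at about 63% in these data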;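 also: 0% = DMSO wells and 100% = LY294002 at 200 µM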
IEC-6 tox-2: rat IEC-6 cytotoxicity, KLF5 inhibitor counter-screen. IEC-6 rat intestinal cells, viability luminescence. 56% of 610 active. inhibition, % at 4 µM. shares compounds with KLF5 inhibitor; in the data active = inhibition above about 23%;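 also: cells exposed to compounds for 48 hours before viability read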
IEC-6 tox confirm: IEC-6 cytotoxicity, confirmation assay; 63% of 1,900 active; shares compounds with IEC-6 tox-1; inhibition, % at 5 µM; AID 1907; IEC-6 rat intestinal epithelial viability, luminescence;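 also: 0% = vehicle and 100% = reference cytotoxic drug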
* = called active by the depositor; x = not tested or not shown. Only some compounds are listed: those with a hit (about 2.2% of all), similar ones and a draw of the others. Rule as the data show it, unless noted: active = inhibition above about 22%; inactive = the rest.

SMILES	BaF3 tox	aSyn UTR inh	IEC-6 tox-1	Ba/F3 V617F tox	KLF5 inhibitor	APP transl inh	KLF5 confirm	IEC-6 tox-2	others
CCCOc1ccccc1C1CC(=O)Nc2cc3c(cc21)OCCO3 (stereo not given)	77*	103*	81*	77*	66*	94*	83*	64*
O=c1cnnc(N/N=C/c2ccccn2)[nH]1	51*	75*	8	41*	76*	x	72*	50*
CCOc1ccccc1NS(=O)(=O)c1ccc(-c2cnc(C3CC3)o2)cc1	x	20	90*	x	78*	x	83*	64*	IEC-6 tox confirm=59*
COc1cc(Oc2nc(C(F)(F)F)nc3ccccc23)ccc1C=O	x	1	0	x	-7	x	x	x
O=C(Nc1ccc(N2CCCCC2)cc1)c1ccccn1	19	114*	19	22	104*	41	100*	12
COc1ccc(C2=NOC(C(=O)NCc3ccc(F)cc3)C2)cc1OC (stereo not given)	82*	82*	88*	79*	85*	96*	79*	63*	IEC-6 tox confirm=58*
Cc1ccccc1N1C(=O)C2C3C=CC(CC3)C2C1=O (stereo not given)	x	2	0	x	1	x	x	x
Cc1ccc(NC(=O)c2cc3ccccc3oc2=O)cc1S(=O)(=O)N(C)C	5	73*	4	2	76*	47*	87*	-7
O=[N+]([O-])c1cccc(C(=NCc2ccccc2)NO)c1	x	0	4	x	-29	x	x	x
COc1cc2c(c(OC)c1OC)-c1ccc(OC)c(=O)cc1[C@@H](NC(C)=O)CC2	x	96*	96*	x	79*	x	88*	81*	IEC-6 tox confirm=83*
CCC(C)NC(=O)c1cc(S(=O)(=O)N2CCCCC2)c[nH]1 (stereo not given)	x	-9	0	x	-11	x	x	x
CN1Cc2cc(C(=O)c3cc(Cl)cc(CSc4ncccn4)c3O)cnc2NC1=O	75*	79*	73*	71*	75*	96*	85*	59*	IEC-6 tox confirm=66*
Cc1ccc(C(=O)Nc2cc3[nH]c(=O)oc3cc2C)cc1	x	27	9	x	-24	x	x	x
Cc1cc(C)c2nc(NC(=O)[C@@H](NC(=O)c3cccc(S(=O)(=O)N4CCOCC4)c3)C(C)C)sc2c1	10	31	-7	3	74*	-10	100*	45*
O=C(NNC(=O)C1CC(c2cccs2)=NO1)Nc1ccc(Cl)cc1 (stereo not given)	x	14	-5	x	-24	x	x	x
CC1(C)Cc2nc(-c3ccccc3)nc(SCC(=O)N3CCOCC3)c2CO1	x	0	0	x	-19	x	x	x
O=C(CSc1nnc(CNC(=O)c2ccccc2)o1)NCc1ccc2c(c1)OCO2	x	-7	-3	x	-8	x	x	x
COc1ccc(Cl)cc1NC(=O)C/C(C)=N/NC(=O)C(=O)NCc1ccccc1	x	30	3	x	-1	x	x	x
C=CCn1c(C)cc(C2=NNC(=Nc3ccc(C)cc3)SC2)c1C	2	-4	-5	0	3	-14	x	x
Cc1ccc(S(=O)(=O)Oc2ccccc2/C=N/NC(N)=S)cc1	71*	59	58*	82*	65*	91*	73*	57*	IEC-6 tox confirm=-1
O=C(c1ccco1)N1CCN(C(=O)N2c3ccccc3Sc3ccccc32)CC1	82*	81*	91*	85*	80*	93*	85*	55*	IEC-6 tox confirm=60*
Cc1c(C(=O)Nc2cccnc2Cl)oc2ccccc12	x	-181	7	x	-143	x	x	x
Cc1oc2c(O)c(O)ccc2c(=O)c1-c1ccccc1	x	-57	x	x	x	x	x	x
CN(C)c1ncnc2c1ncn2C1OC(CO)C(O)C1O (stereo not given)	13	108*	51*	8	65*	40	70*	48*	IEC-6 tox confirm=71*
COc1ccccc1NC(=O)Nc1nc(CC(=O)N2CCN(c3ccc(F)cc3)CC2)cs1	x	15	x	x	x	x	x	x
SMILES	BaF3 tox	aSyn UTR inh	IEC-6 tox-1	Ba/F3 V617F tox	KLF5 inhibitor	APP transl inh	KLF5 confirm	IEC-6 tox-2	others
COc1cc(-c2noc(C)c2-c2ccc(N(C)C)nc2)cc(OC)c1OC	x	47	93*	x	76*	x	85*	82*	IEC-6 tox confirm=59*
COC(=O)c1sc(N)c(C(=O)OC)c1COC(=O)c1c(C)noc1C	73*	40	66*	71*	68*	43	42	35*	IEC-6 tox confirm=42*
COc1ccc(NC(=O)Cc2ccccc2)cn1	2	-3	2	-3	-4	-9	x	x
CC(=O)NC(c1ccc(C(C)C)cc1)c1ccc2cccnc2c1O (stereo not given)	x	67*	70*	x	81*	x	82*	83*	IEC-6 tox confirm=83*
O=Cc1ccc(O)c2ncccc12	53*	63*	100*	8	82*	x	60	29*
COc1ccc(/C=N/NS(=O)(=O)c2ccc(C)cc2)cc1OC(=O)c1ccccc1	3	x	-1	-1	-22	-9	x	x
COCCN(C(=O)COC(=O)c1cccnc1SC)c1c(N)n(Cc2ccccc2)c(=O)[nH]c1=O	x	2	x	x	x	x	x	x
O=C(NC(=O)c1ccccc1)Nc1ccccn1	x	64*	13	x	84*	x	66*	33*
CCCCCOC(=O)c1[nH]c2c(c1C)C(=O)CC(c1ccco1)C2 (stereo not given)	95*	54	94*	95*	79*	95*	88*	77*	IEC-6 tox confirm=79*
O=C(NCc1ccccn1)Nc1cccc(F)c1	x	-16	-1	x	-29	x	x	x
COc1ccc(C)cc1NC(=O)Cn1c(=O)oc2ccccc21	x	10	1	x	-26	x	x	x
Cc1ccc2[nH]c(-c3cccc(F)c3)cc(=O)c2c1	83*	81*	91*	83*	62*	93*	73*	59*	IEC-6 tox confirm=57*
Cn1nc(-c2ccc(Cl)cc2)nc2c(=O)n(C)c(=O)nc1-2	85*	110*	98*	95*	91*	-13	113*	63*	IEC-6 tox confirm=78*
COc1cc(SC)ccc1C(=O)Nc1nc2ccccc2[nH]1	x	131*	77*	x	100*	x	98*	44*	IEC-6 tox confirm=59*
Cc1ccc(CNC(=O)C2CCC(=O)N(CCc3ccc(Cl)cc3)C2)cc1 (stereo not given)	x	-43	6	x	-38	x	x	x
COc1ccc(C)c2sc(N(CCCN(C)C)C(=O)c3ccc4c(c3)OCCO4)nc12	x	-97	x	x	x	x	x	x
O=C(O)c1ccc(N=Nc2c(O)ccc3ncccc23)cc1	x	-13	8	x	87*	x	15	14
CC(=O)Oc1ccc(C(=O)O)cc1OC(C)=O	-2	18	-5	-3	5	4	x	x
COc1ccc2ccccc2c1/C=N/NC(=O)c1cccc(Br)c1	5	-22	7	2	12	-5	x	x
Cc1cc(-n2c(C)cc(C(=O)COc3ccccc3[N+](=O)[O-])c2C)no1	7	-68	-2	2	-30	-25	x	x
CC(=O)NC(c1ccccc1)c1cc([N+](=O)[O-])c2cccnc2c1O (stereo not given)	10	-18	-6	3	-20	-21	x	x

From PubChem
